CHO-K1 Ca antag: counter-screen for M1 antagonists: effect in parental CHO-K1 cells; ATP-induced calcium, Fluo-8 fluorescence; inhibition, % at 3 µM; 0.6% of 360,000 active;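 active = inhibition above a per-plate cutoff, the plate's mean sample inhibition plus 3 SD, cut at about 24% in these data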;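 note: 0% = DMSO plus EC80 ATP and 100% = DMSO alone without ATP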
CHRM1 agonist: agonists of human M1 muscarinic receptor | 0.33% of 360,000 active | activation, % at 3 µM | CHO-K1 hM1, Fluo-8 calcium fluorescence, agonist mode; 0% DMSO, 100% acetylcholine EC100 | P11229;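 active = activation above the run's mean compound activation plus 3 SD, cut at about 16% in these data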;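 note: peak over basal fluorescence ratio within a 140 s kinetic read after compound addition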
Target sequence (P11229 whole entry, looked up): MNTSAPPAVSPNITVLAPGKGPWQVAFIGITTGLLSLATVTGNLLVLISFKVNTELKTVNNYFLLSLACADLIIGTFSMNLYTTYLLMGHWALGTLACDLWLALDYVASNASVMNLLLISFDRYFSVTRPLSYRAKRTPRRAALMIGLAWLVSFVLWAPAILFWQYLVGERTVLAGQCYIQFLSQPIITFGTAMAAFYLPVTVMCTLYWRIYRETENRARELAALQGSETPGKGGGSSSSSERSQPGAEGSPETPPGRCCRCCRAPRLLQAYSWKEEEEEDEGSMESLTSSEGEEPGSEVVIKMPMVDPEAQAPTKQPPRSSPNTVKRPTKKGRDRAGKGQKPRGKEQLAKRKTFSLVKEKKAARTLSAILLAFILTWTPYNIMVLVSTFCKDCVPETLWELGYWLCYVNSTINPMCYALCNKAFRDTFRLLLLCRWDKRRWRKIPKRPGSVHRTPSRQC
CHO-K1 Ca ag: nonselective activator or artifact in parental CHO-K1 cells; 0.48% of 360,000 active; Fluo-8 calcium fluorescence; scaled to maximal ATP response, vehicle zero; activation, % at 3 µM; in the data active = activation above about 15%;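 note: untransfected CHO-K1 host cells lacking M1 receptor as counterscreen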
CHRM1 antagonist: antagonists of human M1 muscarinic receptor; CHO-K1 hM1, Fluo-8 calcium fluorescence, ACh EC80 antagonist; inhibition, % at 3 µM; 1.3% of 360,000 active; AID 588852;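 active = percent inhibition above its own plate's cutoff, namely the mean of that plate's compound wells plus 3 SD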;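 note: peak over basal fluorescence ratio during 140 s after agonist addition; 0% = ACh EC80 plus DMSO and 100% = DMSO alone without agonist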
CHRM1 PAM: potentiates human M1 receptor response to acetylcholine; CHO-K1 hM1, Fluo-8 calcium fluorescence, ACh EC20; 0% = ACh EC20, 100% = maximal ACh; 0.088% of 360,000 active; P11229; AID 588819; activation, % at 3 µM; in the data active = activation above about 19%, passing the limit was not always enough
CHO-K1 Ca PAM: counter-screen for M1 PAMs: effect in parental CHO-K1 cells. ATP EC20, Fluo-8 calcium fluorescence; 0% at ATP EC20, 100% at ATP max. activation, % at 3 µM. 0.02% of 360,000 active. AID 602247;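 active = activation above the run cutoff, the mean activation of all test compounds plus 3 SD, cut at about 40% in these data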;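 note: peak over basal fluorescence ratio in a 140 s read after ATP addition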
An asterisk follows results filed as active; . = no result shown. Shown are actives, neighbours in structure and some others; about 2.3% of the full set was active somewhere.

SMILES	CHO-K1 Ca antag	CHRM1 agonist	CHO-K1 Ca ag	CHRM1 antagonist	CHRM1 PAM	CHO-K1 Ca PAM
CCCCCC[n+]1ccccc1/C=C/c1ccc(N(C)C)cc1	51*	30*	36*	74*	-33	-7
Cc1cc(NC(=O)c2ccc(N(C)S(=O)(=O)c3ccccc3)cc2)no1	-19	-1	17*	15	-18	-5
O=C(NC1CCSc2ccccc21)c1cccc(OC(F)F)c1 (stereo not given)	-23	-9	2	-10	5	-8
COc1ccc(CCC(=O)OCC(=O)Nc2sccc2C(N)=O)cc1	34*	2	16*	39*	-19	-21
O=C(NC(c1ccccc1)c1cnccn1)C1CCN(CCCOc2ccccc2)CC1 (stereo not given)	0	-9	0	11	-7	-12
COc1ccc(CN(C)C(C)C(=O)Nc2ccc(S(=O)(=O)N3CCCCC3)cc2)c(OC)c1 (stereo not given)	-6	-7	0	91*	-31	-6
CC(C)CCN1C(Nc2ccccc2)=NC[C@@H]1CC(C)C	-7	-13	1	5	-2	-5
CCCS(=O)(=O)N1CCN(CC2CC3C=CC2C3)CC1 (stereo not given)	-17	22*	1	0	-5	23
CN(C(=O)CN1C(=O)/C(=C/c2ccccc2Cl)SC1=S)C1CCS(=O)(=O)C1 (stereo not given)	-10	1	0	4	2	10
NC(=O)c1ccc[n+](CCC[n+]2cccc(C(N)=O)c2)c1	-16	-3	0	-7	8	15
Cc1ccc(-c2nc(CSCC(=O)N3CCOCC3)c(C)o2)cc1	-4	-2	1	-8	7	14
Cc1ccc(NC(=O)CSc2nnc(-c3cnccn3)n2Cc2ccco2)cc1	2	-7	0	1	-1	-7
O=C(c1ccccc1F)N1CCN(Cc2ccc3c(c2)OCO3)CC1	-7	-5	1	-4	4	13
Cc1ccc(S(=O)(=O)NC(C(=O)Oc2ccc3c(C)c(Cl)c(=O)oc3c2)c2ccccc2)cc1 (stereo not given)	0	-6	0	9	-3	0
COc1cccc(-c2cnc3c(NC=O)cc(-c4ccc(N(C)C)cc4)cn23)c1	25*	3	14	15	-1	4
CC(=O)c1cccc(CN2CCCC(C(=O)c3ccc4c(c3)OCO4)C2)c1 (stereo not given)	-8	-10	2	72*	-26	9
CC(C)(C)OC(=O)NCCCCCNC(=O)c1nc[nH]c1C(=O)NCC(=O)OCc1ccccc1	-2	1	13	39*	-20	-2
CCN(CC)CC(=O)N1c2ccccc2Sc2ccc(Cl)cc21	-8	-4	0	99*	-20	-8
COc1cc(C(=O)Nc2ccc3c(c2)N(C(=O)CCN(C)C)c2ccccc2CC3)cc(OC)c1OC	-3	-14	0	27*	-33	16
CCN(C[C@H]1N[C@@](Cc2ccccc2)(C(=O)OC)[C@H]2C(=O)N(C)C(=O)[C@@H]12)S(=O)(=O)c1ccc(C(F)(F)F)cc1	22	0	6	41*	-19	-11
CCOC(=O)C1(Cc2ccccc2)CCN(Cc2cn(CC(=O)OC)c3ccccc23)CC1	-12	-6	1	-5	4	23
CC(=O)C1CCC2C3CCC4=CC(=O)CCC4(C)C3C(O)CC12C (stereo not given)	-19	-6	0	-34	4	22
CCOC(=O)C1(C)CCN1C(=O)c1ccccc1OC(F)(F)F (stereo not given)	8	-4	0	-4	1	-2
Cc1ccc(S(=O)(=O)NCCc2ccncc2)cc1C	11	-11	18*	2	-3	13
O=C1CC(c2ccsc2)Sc2ccccc2N1 (stereo not given)	7	-4	20*	-6	6	12
CCS(=O)(=O)N1CCN(S(=O)(=O)c2ccc(Cl)s2)CC1	-1	-2	0	37*	-13	0
COC(=O)[C@@]1(C(C)C)N=C(c2cc(OC)c(OC)c(OC)c2)[C@]2(O1)C(=O)Nc1ccccc12	-26	.	2	.	.	28

Compound activity from PubChem BioAssay.
